Source: PubChem BioAssay
Mtb bLac sens – beta-lactam sensitization of Mtb H37Rv, H37Rv | inhibition, % at 25 µM | AID 434955, 2010 | hit rate 0.27% among 330,000 | M. tuberculosis H37Rv growth with meropenem, percent inhibition;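 note: growth measured after seven days incubation then overnight dye step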
GDH-TPI counter-1 – GDH-TPI coupling enzyme inhibitors, primary screen, artefact control for M. tuberculosis FBA inhibitor project, biochemical, absorbance, full deck. GDH-TPI coupled enzyme counterscreen, NADH absorbance. inhibition, % at 4.8 µM. hit rate 1.2% among 360,000. AID 588335, 2011; in the data active = inhibition above about 30%
FadD28 FP inh – inhibitors of FadD28 bisubstrate probe binding, primary screen, biochemical, fluorescence polarization, single point; Mycobacterium tuberculosis FadD28 fatty-acid-AMP ligase; inhibition, % at 12.5 µM; hit rate 0.22% among 360,000; in the data active = inhibition above about 8.5%, passing the limit was not always enough
UGM FP inh – M. tuberculosis UGM enzyme inhibitors, primary screen, biochemical, fluorescence polarization, single point; inhibition, % at 10 µM; AID 504406, 2011; UDP-galactopyranose mutase (Mycobacterium tuberculosis (strain ATCC 25618 / H37Rv)), …; hit rate 0.06% among 320,000; purified UGM, fluorescence polarization probe displacement; in the data active = inhibition above about 10%, passing the limit was not always enough
Target sequence (P9WIQ1 whole entry, looked up): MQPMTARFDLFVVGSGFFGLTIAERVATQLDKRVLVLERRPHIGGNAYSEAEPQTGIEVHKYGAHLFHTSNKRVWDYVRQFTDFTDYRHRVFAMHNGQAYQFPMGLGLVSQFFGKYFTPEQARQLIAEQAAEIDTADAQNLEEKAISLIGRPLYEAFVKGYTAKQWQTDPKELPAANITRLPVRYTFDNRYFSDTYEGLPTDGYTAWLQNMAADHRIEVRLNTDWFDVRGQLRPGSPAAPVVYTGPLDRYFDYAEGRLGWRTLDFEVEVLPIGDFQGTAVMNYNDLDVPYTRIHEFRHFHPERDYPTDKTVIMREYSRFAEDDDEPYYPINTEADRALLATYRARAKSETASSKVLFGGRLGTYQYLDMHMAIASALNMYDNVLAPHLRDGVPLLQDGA
Rv3671c protease – Rv3671c serine protease inhibitors, primary screen, biochemical, fluorescence polarization, M. tuberculosis H37Rv. inhibition, % at 5.96 µM. hit rate 0.048% among 320,000. AID 2606, 2010; in the data active = inhibition above about 38%;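 note: extracellular domain of Rv3671c used as enzyme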
Mtb FBA inh – Mtb FBA enzyme inhibitors, primary screen, biochemical, fluorescence, strain H37Rv | Fructose-bisphosphate aldolase (Mycobacterium tuberculosis (strain ATCC 25618 / H37Rv)), … | purified M. tuberculosis FBA, fluorescence read-out | inhibition, % at 1 µM | hit rate 2.3% among 360,000; in the data active = inhibition above about 27%
Mtb FBA confirm – M. tuberculosis aldolase blockers, biochemical, fluorescence, strain H37Rv, confirmation; shares compounds with Mtb FBA inh; hit rate 78% among 5,600; inhibition, % at 1 µM; purified M. tuberculosis FBA, fluorescence read-out; in the data active = inhibition above about 27%
GDH-TPI counter-2 – GDH-TPI coupling enzyme inhibitors, artefact control for M. tuberculosis FBA inhibitor project, biochemical, fluorescence, high throughput | inhibition, % at 1 µM | shares compounds with Mtb FBA inh | GDH-TPI coupled enzyme counterscreen | hit rate 81% among 5,600; in the data active = inhibition above about 10%
GDH-TPI dose – GDH-TPI coupling enzyme inhibitors, dose response, artefact control for M. tuberculosis FBA inhibitor project, biochemical, fluorescence, IC50. shares compounds with Mtb FBA inh. GDH-TPI coupled enzyme assay, artifact counterscreen. IC50, µM. hit rate 79% among 170. AID 652145, 2013
A number is an active result; – = inactive; · = not tested or not shown; + = active, no number. Only some compounds are listed: those with a hit (about 3.7% of all), similar ones and a draw of the others. Unless noted, the rule behind the calls is not given here.

SMILES	Mtb bLac sens	GDH-TPI counter-1	FadD28 FP inh	UGM FP inh	Rv3671c protease	Mtb FBA inh	Mtb FBA confirm	GDH-TPI counter-2	others
Cc1ccccc1COC(=O)c1nn(-c2ccccc2)nc1N	–	–	–	–	–	96.9	78.9	66.5
COc1ccc(C2NN=C(c3ccc(C)cc3)S2)cc1OC (stereo unspecified)	–	–	–	–	–	38.4	+	+
NS(=O)(=O)c1ccc2nc(NC(=O)c3ccc(Br)o3)sc2c1	–	–	–	–	–	–	·	·
CCC(=O)N(Cc1ccco1)Cc1cc2cc3c(cc2[nH]c1=O)OCO3	–	–	–	–	–	39.7	+	152.1
CC[C@]12c3[nH]c4cc(-c5ccco5)ccc4c3CCN1C(=O)[C@@H](CC(=O)NCc1ccc(OC)c(OC)c1)C[C@@H]2C(=O)N1CCN(C(=O)c2ccco2)CC1	·	–	–	·	·	–	·	·
COc1ccc(-c2nc(C#N)c(N3CCN(c4cccc(Cl)c4)CC3)o2)cc1OC	–	–	–	–	–	–	·	·
Cc1ccc([C@H]2N[C@]3(CCCN(Cc4ccc(Cl)cc4)C3=O)[C@H]3C(=O)N(Cc4ccccc4)C(=O)[C@@H]23)cc1	·	–	–	·	·	–	·	·
O=C(CNS(=O)(=O)c1cccs1)NCCc1ccc(Cl)cc1	–	–	–	–	–	–	·	·
CC(Oc1ccc2c3c(c(=O)oc2c1)CCCC3)C(=O)NCCN1CCOCC1 (stereo unspecified)	–	–	–	–	–	51	76	61
O=C(Nc1ccccc1)Nc1cccc(-c2cn3cccnc3n2)c1	–	–	–	–	–	–	·	·
COCCNC(=O)Cn1cc(/C=C2\C(=O)NC(=O)N(c3cccc(C)c3C)C2=O)c2ccccc21	–	–	–	–	–	–	·	·
CCn1c(C)c(CCC(=O)O)c(=O)n2nc(-c3ccccc3OC)cc12	–	–	–	–	–	54	40	41
Nc1ccc(-c2nc3ncccc3o2)c(Cl)c1	–	47	–	–	–	91	–	–
C[C@@H]1CN([C@H](C)CO)C(=O)c2cc(/C=C/c3ccccc3)cnc2O[C@H]1CN(C)C(=O)NC1CCCCC1	·	–	–	·	·	60	75	70
Cc1cc(C)n2cc(CSc3nnnn3C)nc2n1	–	–	–	–	–	27.9	+	187.4
CC(=O)Oc1ccc(-c2cc3c(OC(C)=O)cc(OC(C)=O)cc3oc2=O)cc1	–	–	–	–	–	91.7	170.9	194.6
CNc1cncc(-c2cc(OC)c(OC)c(OC)c2)n1	·	–	–	·	·	96.2	+	+
N#Cc1nc(-c2ccccc2Cl)oc1NCC1CCCO1 (stereo unspecified)	–	–	–	–	–	–	·	·
Cc1ccc(C(=O)OCC(=O)NC2CCCC2)cc1	–	–	–	–	–	–	·	·
COc1c(O)cc(O)c2c(=O)cc(-c3ccccc3)oc12	–	–	–	·	–	–	·	·
Cc1nc(N2CCOCC2)c(C#N)c2c1COC(C)(C)C2	–	–	–	–	–	51.1	–	–
COc1cc(S(C)=O)ccc1-c1nc2ncccc2[nH]1 (stereo unspecified)	–	32	–	–	–	55	90	72
O[C@H]1C[C@H](c2ccccc2)N(Cc2cccs2)C[C@@H]1n1cc(C2CC2)nn1	·	–	–	·	·	–	·	·
COc1ccc2[nH]c(C(=O)NCCN3CCCCC3)cc2c1	–	·	·	–	–	·	·	·
CC1(C(=O)NS(=O)(=O)c2cccc(Cl)c2)CCN1C(=O)C1(c2ccccc2)CC1 (stereo unspecified)	·	–	–	·	·	–	·	·
CN(C(=O)c1ccncc1)c1nnc(-c2ccncc2)s1	–	–	–	–	–	43	92	81
O=C(c1cnccn1)N(c1ccccc1)C1(C(=O)NC2CCCCC2)CCCCC1	–	–	–	–	–	30	29	18
CC(SCc1nc2sc3c(c2c(=O)[nH]1)CCCC3)C(=O)Nc1ccccn1 (stereo unspecified)	–	–	–	–	–	37	127	92
COC(=O)N(C)C[C@@H]1OCc2cnnn2CCCC(=O)N([C@@H](C)CO)C[C@H]1C	·	–	–	·	·	–	·	·
